# Screens as filed in PubChem.
# Compounds with a hit are over-represented: about 2.5% of the library has one in this group of screens.
# CRFBP-R2 agonist = agonists of human CRF-binding protein/CRF-R2 receptor complex | HEK293 CRF-R2/CRF-BP, calcium dye fluorescence (FLIPR); percent of saturating CRF peptide response | activation, % at 13.2 µM | 350,000 tested, 0.46% active;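 active = activation of at least 50%, plus an integration ratio under a set limit after plate pattern correction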;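 note: plate controls were neutral control wells without compound for no effect and CRF at EC100 for full effect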
# iPSC survival up = increases survival of single human iPS cells; hiPSC single-cell survival, ATPlite luminescence; 100% = ROCK inhibitor wells, 0% = DMSO; survival enhancement, % at 20 µM; 360,000 tested, 0.044% active; AID 602274; in the data active = survival enhancement above about 18%;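 note: cells exposed to compounds for 16 hours before the ATP read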
# H9c2 TAG inh = reduces triacylglycerol accumulation in H9c2 cells; Nile Red lipid (TAG) fluorescence; cells loaded with 200 µM oleic acid; 230,000 tested, 0.66% active; AID 651582; inhibition, % at 12.5 µM;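 active = pattern-corrected inhibition of lipid staining of at least 50% with the nuclear-stain viability signal not falling by more than 50%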;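 note: 0% = DMSO wells and 100% = triacsin C control wells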
# SKN-1 inh = inhibitors of C. elegans SKN-1; C. elegans VP596 Pgst-4::GFP/RFP ratio, acrylamide-induced, 24 h; inhibition, % at 21.8 µM; 360,000 tested, 0.49% active;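 active = interference check ratio from 0.5 to 1.5 plus GFP to RFP signal ratio inhibition reaching or exceeding a fixed threshold, cut at about 30% in these data, passing the limit was not always enough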
# CRFR2-BP antag = CRF-BP/CRF-R2 complex antagonism; HEK293 CRF-R2/CRF-BP, CRF-induced calcium fluorescence; inhibition, % at 11.8 µM; 350,000 tested, 0.59% active; AID 588475;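 active = inhibition of the ligand-induced calcium signal above about 50% at the single tested concentration, limit read from the data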
# H9c2 protect = modulators protecting cardiomyocytes from myocardial damage | H9c2 cardiomyocytes, H2O2 injury protection, ATPLite, 2 h | protection from H2O2 cell death, % at 20 µM | 360,000 tested, 0.63% active | AID 588492;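 active = compounds giving at least 50% protection of heart cells from peroxide-induced death in the single-dose screen, raw or plate-pattern-corrected value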;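 note: 0% = DMSO wells with peroxide and 100% = DMSO wells without peroxide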
# The depositor's hits bear a star; i = inactive; / = no result given; ! = not active in a repeat.
SMILES,CRFBP-R2 agonist,iPSC survival up,H9c2 TAG inh,SKN-1 inh,CRFR2-BP antag,H9c2 protect
CC(C)(C)OC(=O)C[C@@H]1C/C=C\C[C@@H](CC(=O)N(CCO)Cc2ccccc2)C(=O)NC[C@H](c2ccccc2)OC1=O,-1,2,-14,-15,-8,92*
COC(=O)c1cccc(NC(=O)NC23CC4CC(CC(C4)C2)C3)c1,0,-2,3,3,11,-16
CCc1nc2ccc(C(=O)Nc3cc(-c4ccccc4)ccc3OC)cn2c1N(C)Cc1nccs1,/,-2,1,-6,/,75*
Nc1ccc(C(=O)N/N=C/c2sc(N3CCOCC3)nc2-c2ccccc2)cc1,0,1,/,-1,7,7
COc1ccc(S(=O)(=O)N2CC(C(=O)O)Oc3ccccc32)cc1 (stereo unspecified),3,0,/,31*,-7,7
C[C@@H]1CN([C@H](C)CO)C(=O)c2cc(NC(=O)Nc3ccc(C(F)(F)F)cc3)ccc2O[C@H]1CN(C)Cc1ccc(Cl)c(Cl)c1,1,-2,47,16,-8,-26
O=C(NCc1ccco1)c1sc2cc(F)ccc2c1Cl,0,-2,/,37*,5,-4
CC(=O)Nc1nc2n(n1)C(c1ccc(F)cc1)C=C(c1ccccc1)N2 (stereo unspecified),75*,2,12,11,-6,27
O=C(Nc1cccc2ccccc12)c1ccc([N+](=O)[O-])o1,-2,-1,/,10,1,-19
Cc1ccc(/C(=N\O)c2oc3c(C)c4oc(=O)cc(C)c4cc3c2C)cc1,-1,-2,-149,-1,11,-6
O=C(NN1C(=O)/C(=C\c2cccnc2)SC1=S)C(c1ccccc1)c1ccccc1,0,0,/,-21,-37,60*
O=[N+]([O-])c1cc(-c2ccccc2)cc([N+](=O)[O-])c1O,1,2,9,-12,65*,-19
O=C(NCCC1=CCCCC1)C1CCN(S(=O)(=O)N2CCCC2)CC1,2,0,-7,-2,9,3
O=c1[nH]c(N2CCOCC2)cc2ccccc12,-2,2,10,16,-1,56*
COc1cccc(CNc2nc3cc(-c4ccsc4)sc3c(=O)n2C)c1OC,/,4,-10,6,/,-13
CC(=O)Nc1ccc(Sc2ncccc2C(=O)Nc2ccc(OC(F)(F)F)cc2)cn1,130*,1,/,3,-59,5
COc1cccc(C(O)c2nc(-c3cccc(F)c3)cs2)c1 (stereo unspecified),/,2,-8,16,/,-2
Cc1cc(-c2csc(NC(=O)c3ccc(C#N)cc3)n2)c(C)n1Cc1ccco1,8,1,/,10,20,-3
CCCC(=O)N1CCN(c2ccc(NC(=O)c3cc4ccccc4o3)cc2)CC1,-4,-1,22,48*,32,2
CCC(=O)NCCC(c1ccco1)c1ccccc1OC (stereo unspecified),1,-2,-23,30,-17,4
O=[N+]([O-])c1ccc(Nc2nccc(Cl)n2)cc1,0,0,-6,45*,13,-6
CCOc1ccccc1NC(=O)C1CCC(=O)N1S(=O)(=O)c1ccc(C)cc1 (stereo unspecified),-1,0,-4,14,82*,7
O=C(NC1CCCC1)C1C(c2ccc(C(F)(F)F)cc2)=Nc2ccccc2N1C(=O)c1cc2ccccc2[nH]1 (stereo unspecified),/,/,/,1,/,/
CCCCOc1ccc(C(=O)N/C(=C\c2ccc(OC)cc2)C(=O)OCc2ccco2)cc1,3,2,2,4,-6,57*
CC(=O)c1cccc(OC(=O)c2ccc3c(=O)n4c(nc3c2)CCC4)c1,-2,0,-1,0,5,-1
COc1ccc(C=C2C(=O)c3ccccc3C2=O)cc1O,-1,0,14,-2,66*,-4
Cc1cc(Cl)cc(C)c1OCCCCN1CCOCC1,-2,-2,/,43*,-8,-4
